# In the supplement of paper PMC10849652:
# Targets with a hit are over-represented here; the source holds about 8,800 in all. About 0.5% of all pairs of compound and target were hits. Values without a mark were called inactive.
# What was measured:
# Experiment in all cases: log2 fold change, soluble protein after heating vs DMSO (PISA); higher = thermal stabilisation; K562 lysate, 10 uM; active = over 0.2 and 3.5 SD of the protein, either way, in both replicates (recomputed)
# alvocidib = compound: CN1CC[C@H](c2c(O)cc(O)c3c(=O)cc(-c4ccccc4Cl)oc23)[C@H](O)C1 [alvocidib]
# Method in brief: (§1)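 A 30 min treatment with 10 μM compound was applied to crude K562 extract at 1 mg/mL protein in PBS pH 7.4 with 1 mM MgCl2. Heating for 3 min spanned 48°C-58°C, after which aliquots were pooled, adjusted to 0.5% NP-40 at 4°C and spun at 21,000xg for 90 min. TMTpro 16plex LC-MS/MS of the supernatant, with channel sums equalised, gave values recorded as log-two fold change in thermal stability against solvent controls, from duplicates.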
# Tubastatin A = compound: CN1CCc2c(c3ccccc3n2Cc2ccc(C(=O)NO)cc2)C1 [Tubastatin A]
# Method in brief: as §1
# [1] = compound: CNC(=O)C1=CC=CC=C1NC2=NC(=NC=C2Cl)NC3=C(C=C(C=C3)N4CCOCC4)OC
# Method in brief: as §1
# defactinib = compound: CNC(=O)c1ccc(Nc2ncc(C(F)(F)F)c(NCc3nccnc3N(C)S(C)(=O)=O)n2)cc1 [defactinib]
# Method in brief: as §1
# [2] = compound: CNc1nc(-c2ccc3c(N)n[nH]c3c2)cc(N2C[C@@H](C(=O)NC3CCCCC3)CC[C@H]2C)n1
# Method in brief: as §1
# encorafenib = compound: COC(=O)N[C@@H](C)CNc1nccc(-c2cn(C(C)C)nc2-c2cc(Cl)cc(NS(C)(=O)=O)c2F)n1 [encorafenib]
# Method in brief: as §1
# [3] = compound: COC(=O)[C@H](CCSC)NC(=O)C1=C(C=C(C=C1)NC[C@H](CS)N)C2=CC=CC=C2
# Method in brief: as §1
# alisertib = compound: COc1cc(Nc2ncc3c(n2)-c2ccc(Cl)cc2C(c2c(F)cccc2OC)=NC3)ccc1C(=O)O [alisertib]
# Method in brief: as §1
# [4] = compound: COc1cc2nc(-c3cc(F)ccc3O)nc(N[C@@H]3CNC[C@H]3C(C)(C)O)c2cc1OC
# Method in brief: as §1
# gefitinib = compound: COc1cc2ncnc(Nc3ccc(F)c(Cl)c3)c2cc1OCCCN1CCOCC1 [gefitinib]
# Method in brief: as §1
# UniProt Q14674, sequence (Q14674 whole entry, looked up): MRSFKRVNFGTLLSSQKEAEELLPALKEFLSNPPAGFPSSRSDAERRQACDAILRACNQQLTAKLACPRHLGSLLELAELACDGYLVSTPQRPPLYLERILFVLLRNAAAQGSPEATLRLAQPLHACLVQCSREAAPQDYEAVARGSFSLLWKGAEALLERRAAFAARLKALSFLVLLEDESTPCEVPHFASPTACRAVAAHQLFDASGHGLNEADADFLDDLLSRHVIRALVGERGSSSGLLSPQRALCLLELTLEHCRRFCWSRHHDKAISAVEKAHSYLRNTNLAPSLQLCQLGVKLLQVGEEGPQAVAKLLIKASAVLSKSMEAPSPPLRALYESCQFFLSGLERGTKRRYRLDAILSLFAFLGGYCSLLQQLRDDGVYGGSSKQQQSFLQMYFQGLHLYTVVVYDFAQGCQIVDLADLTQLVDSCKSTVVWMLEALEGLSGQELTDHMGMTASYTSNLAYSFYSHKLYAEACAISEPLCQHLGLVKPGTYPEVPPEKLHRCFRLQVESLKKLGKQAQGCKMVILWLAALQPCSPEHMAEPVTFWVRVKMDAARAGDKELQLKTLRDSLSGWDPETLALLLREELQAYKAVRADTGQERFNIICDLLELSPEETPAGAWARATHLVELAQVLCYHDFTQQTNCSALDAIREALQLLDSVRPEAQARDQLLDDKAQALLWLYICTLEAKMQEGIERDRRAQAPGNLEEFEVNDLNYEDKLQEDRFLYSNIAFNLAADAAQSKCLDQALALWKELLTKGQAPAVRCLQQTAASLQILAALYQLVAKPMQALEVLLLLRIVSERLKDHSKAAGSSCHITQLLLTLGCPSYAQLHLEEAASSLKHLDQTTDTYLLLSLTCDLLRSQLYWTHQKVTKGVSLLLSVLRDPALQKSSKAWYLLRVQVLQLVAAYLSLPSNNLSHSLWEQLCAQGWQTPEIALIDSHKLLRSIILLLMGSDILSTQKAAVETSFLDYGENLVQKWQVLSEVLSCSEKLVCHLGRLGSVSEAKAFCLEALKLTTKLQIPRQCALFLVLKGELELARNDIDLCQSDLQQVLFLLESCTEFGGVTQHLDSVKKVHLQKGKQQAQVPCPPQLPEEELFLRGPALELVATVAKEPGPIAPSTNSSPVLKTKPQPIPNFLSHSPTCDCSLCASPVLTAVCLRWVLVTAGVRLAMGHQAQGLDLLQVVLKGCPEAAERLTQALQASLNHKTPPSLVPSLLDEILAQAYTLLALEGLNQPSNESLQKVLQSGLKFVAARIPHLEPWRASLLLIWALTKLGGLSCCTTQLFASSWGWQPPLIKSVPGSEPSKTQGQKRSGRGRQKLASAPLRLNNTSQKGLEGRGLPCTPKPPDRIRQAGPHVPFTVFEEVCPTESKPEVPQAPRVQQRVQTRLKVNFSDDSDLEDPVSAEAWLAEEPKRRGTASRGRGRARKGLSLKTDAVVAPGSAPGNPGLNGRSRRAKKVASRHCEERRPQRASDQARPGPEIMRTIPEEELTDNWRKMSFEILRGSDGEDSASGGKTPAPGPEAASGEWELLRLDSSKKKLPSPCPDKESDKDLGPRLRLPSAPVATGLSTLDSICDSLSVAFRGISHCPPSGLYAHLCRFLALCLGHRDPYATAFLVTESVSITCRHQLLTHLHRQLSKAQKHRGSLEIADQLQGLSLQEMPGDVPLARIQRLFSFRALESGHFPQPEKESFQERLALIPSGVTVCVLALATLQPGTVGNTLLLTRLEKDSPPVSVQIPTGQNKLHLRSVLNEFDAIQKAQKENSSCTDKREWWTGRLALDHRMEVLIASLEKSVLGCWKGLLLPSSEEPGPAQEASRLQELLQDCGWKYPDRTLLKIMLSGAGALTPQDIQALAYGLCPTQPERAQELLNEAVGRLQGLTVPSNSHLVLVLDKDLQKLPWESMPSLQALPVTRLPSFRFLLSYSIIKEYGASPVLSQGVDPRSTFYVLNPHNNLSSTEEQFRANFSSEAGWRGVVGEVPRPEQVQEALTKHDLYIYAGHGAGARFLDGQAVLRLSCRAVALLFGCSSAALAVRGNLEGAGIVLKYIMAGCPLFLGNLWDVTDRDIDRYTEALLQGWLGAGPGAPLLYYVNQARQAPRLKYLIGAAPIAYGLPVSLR
# UniProt P23919, sequence (P23919 whole entry, looked up): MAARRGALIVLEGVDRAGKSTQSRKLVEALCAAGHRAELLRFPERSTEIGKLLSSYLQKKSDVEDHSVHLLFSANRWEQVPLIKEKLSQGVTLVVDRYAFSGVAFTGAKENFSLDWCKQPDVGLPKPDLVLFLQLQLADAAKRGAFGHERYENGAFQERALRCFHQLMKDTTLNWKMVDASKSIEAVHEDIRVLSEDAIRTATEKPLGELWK
# UniProt Q6PIW4, sequence (Q6PIW4 whole entry, looked up): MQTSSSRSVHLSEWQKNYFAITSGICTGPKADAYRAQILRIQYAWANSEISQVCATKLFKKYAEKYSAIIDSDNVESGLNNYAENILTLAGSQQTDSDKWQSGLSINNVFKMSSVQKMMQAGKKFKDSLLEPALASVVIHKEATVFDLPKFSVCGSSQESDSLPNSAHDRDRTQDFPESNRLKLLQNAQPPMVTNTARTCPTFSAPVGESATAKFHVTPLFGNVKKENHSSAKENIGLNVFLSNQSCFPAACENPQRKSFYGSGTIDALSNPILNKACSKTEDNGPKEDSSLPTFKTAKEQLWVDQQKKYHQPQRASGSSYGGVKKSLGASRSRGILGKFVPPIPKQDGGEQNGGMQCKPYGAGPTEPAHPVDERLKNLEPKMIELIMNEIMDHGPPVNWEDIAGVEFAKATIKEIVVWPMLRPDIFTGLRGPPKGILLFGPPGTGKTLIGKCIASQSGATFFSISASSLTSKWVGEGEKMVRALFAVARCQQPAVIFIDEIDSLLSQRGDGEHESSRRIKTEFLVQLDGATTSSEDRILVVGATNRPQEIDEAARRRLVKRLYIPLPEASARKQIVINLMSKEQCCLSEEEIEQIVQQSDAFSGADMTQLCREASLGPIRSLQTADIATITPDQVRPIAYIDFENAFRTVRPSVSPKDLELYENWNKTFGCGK
# UniProt P49356, sequence (P49356 whole entry, looked up): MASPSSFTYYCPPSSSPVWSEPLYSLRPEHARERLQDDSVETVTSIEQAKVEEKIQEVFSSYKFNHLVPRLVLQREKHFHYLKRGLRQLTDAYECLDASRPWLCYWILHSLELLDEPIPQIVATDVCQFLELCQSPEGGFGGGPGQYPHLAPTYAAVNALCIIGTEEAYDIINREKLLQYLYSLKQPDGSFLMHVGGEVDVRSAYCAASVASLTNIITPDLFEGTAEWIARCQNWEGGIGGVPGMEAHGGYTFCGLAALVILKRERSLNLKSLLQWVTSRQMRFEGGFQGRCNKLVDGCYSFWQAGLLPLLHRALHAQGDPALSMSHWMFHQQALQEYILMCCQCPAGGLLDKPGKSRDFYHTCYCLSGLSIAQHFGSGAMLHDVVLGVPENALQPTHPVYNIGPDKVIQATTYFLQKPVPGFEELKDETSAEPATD
# UniProt Q92947, sequence (Q92947 whole entry, looked up): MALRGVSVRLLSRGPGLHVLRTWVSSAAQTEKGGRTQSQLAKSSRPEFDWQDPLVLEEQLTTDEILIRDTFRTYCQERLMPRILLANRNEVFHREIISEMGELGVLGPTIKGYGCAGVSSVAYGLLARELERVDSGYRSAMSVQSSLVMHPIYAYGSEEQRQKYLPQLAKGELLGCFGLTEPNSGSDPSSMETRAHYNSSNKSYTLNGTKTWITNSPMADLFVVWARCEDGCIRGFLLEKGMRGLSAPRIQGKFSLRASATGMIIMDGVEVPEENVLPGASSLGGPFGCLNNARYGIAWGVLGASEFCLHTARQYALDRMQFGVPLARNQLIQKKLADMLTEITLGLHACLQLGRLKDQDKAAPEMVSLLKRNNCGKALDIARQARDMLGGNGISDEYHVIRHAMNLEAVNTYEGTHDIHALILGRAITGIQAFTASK
# UniProt Q7L8L6, sequence (Q7L8L6 whole entry, looked up): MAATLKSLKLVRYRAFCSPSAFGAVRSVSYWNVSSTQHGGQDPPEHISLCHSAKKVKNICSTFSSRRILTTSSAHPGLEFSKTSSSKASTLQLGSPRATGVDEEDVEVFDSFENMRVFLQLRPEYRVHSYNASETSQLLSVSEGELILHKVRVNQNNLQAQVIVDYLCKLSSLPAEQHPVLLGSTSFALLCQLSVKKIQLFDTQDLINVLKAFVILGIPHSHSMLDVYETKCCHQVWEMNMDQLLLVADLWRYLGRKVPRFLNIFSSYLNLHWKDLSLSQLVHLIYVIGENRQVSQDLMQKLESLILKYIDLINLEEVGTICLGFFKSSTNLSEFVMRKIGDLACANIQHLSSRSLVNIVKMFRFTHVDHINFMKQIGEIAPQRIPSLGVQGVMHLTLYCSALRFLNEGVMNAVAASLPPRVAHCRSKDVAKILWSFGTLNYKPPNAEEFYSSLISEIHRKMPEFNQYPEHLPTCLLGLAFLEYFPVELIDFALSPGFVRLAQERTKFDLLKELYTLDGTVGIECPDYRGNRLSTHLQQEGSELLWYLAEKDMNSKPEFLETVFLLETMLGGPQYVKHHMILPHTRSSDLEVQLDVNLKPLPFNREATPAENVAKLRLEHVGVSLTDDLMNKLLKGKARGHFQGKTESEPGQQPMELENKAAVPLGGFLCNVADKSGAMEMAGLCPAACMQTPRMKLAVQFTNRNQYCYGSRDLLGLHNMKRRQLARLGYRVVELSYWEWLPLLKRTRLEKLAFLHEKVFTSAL
# UniProt O95718, sequence (O95718 whole entry, looked up): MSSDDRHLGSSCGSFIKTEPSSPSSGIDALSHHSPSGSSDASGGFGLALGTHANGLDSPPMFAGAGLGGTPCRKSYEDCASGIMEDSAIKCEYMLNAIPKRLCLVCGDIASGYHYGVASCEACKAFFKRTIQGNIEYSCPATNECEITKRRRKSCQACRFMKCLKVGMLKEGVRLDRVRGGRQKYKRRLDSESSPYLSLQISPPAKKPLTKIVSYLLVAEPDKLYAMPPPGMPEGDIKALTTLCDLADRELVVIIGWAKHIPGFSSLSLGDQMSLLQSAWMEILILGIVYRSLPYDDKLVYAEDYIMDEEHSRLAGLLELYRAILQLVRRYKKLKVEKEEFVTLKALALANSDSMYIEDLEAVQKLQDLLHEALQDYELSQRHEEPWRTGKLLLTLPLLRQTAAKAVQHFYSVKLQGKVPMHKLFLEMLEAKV
Target,log2 fold change (alvocidib),log2 fold change (Tubastatin A),log2 fold change [1],log2 fold change (defactinib),log2 fold change [2],log2 fold change (encorafenib),log2 fold change [3],log2 fold change (alisertib),log2 fold change [4],log2 fold change (gefitinib)
ESRRB isoform 1 (UniProt O95718),0.233,-0.269,-0.011,–,–,–,–,–,–,–
DSTN (UniProt P60981),-0.011,-0.089,0.015,0.002,-0.072,-0.011,-0.071,-0.013,-0.02,-0.043
DYRK1A isoform 2 (UniProt Q13627),0.225,0.023,0.148,–,–,–,–,–,–,–
EP300 (UniProt Q09472),-0.098,0.035,-0.026,0.066,0.006,0.031,0.105,-0.121,-0.056,-0.054
FKBP1A (UniProt P62942),-0.296,0.047,0.06,0.144,0.034,0.005,-0.061,0.105,-0.076,-0.003
GCDH (UniProt Q92947),0.018,-0.069,-0.049,0.004,0.057,-0.049,0.159,0.049,0.006,-0.004
FKBP8 isoform 2 (UniProt Q14318),0.004,-0.123,0.02,0.024,-0.018,0.009,0.112,0.027,0.001,0.01
ENO1 isoform 2 (UniProt P06733),-0.174,0.085,-0.13,-0.001,0.009,0.033,-0.033,0.022,-0.004,-0.015
GBF1 (UniProt Q92538),0,-0.041,0.032,0.007,0.004,0.036,-0.031,0.002,-0.008,-0.03
"FADS1, A0A0A0MR51",0.03,0.1,0.158,0.084,0.011,-0.055,0.03,-0.008,-0.067,-0.001
EEF1A1P5 (UniProt Q5VTE0),-0.022,-0.065,-0.021,-0.015,-0.218,-0.027,0.127,0.023,0.009,0
EIF2D (UniProt P41214),0.017,-0.083,0.003,0.033,-0.024,-0.014,0.164,0.013,-0.018,-0.031
EEF1AKNMT (UniProt Q8N6R0),0.009,-0.102,0.051,-0.012,-0.015,0.005,0.076,-0.02,0.027,-0.031
FASTKD5 (UniProt Q7L8L6),0.024,-0.11,0.03,0.011,-0.017,0.064,0.135,0.002,0.072,-0.018
FIGNL1 (UniProt Q6PIW4),-0.018,-0.189,0.014,0.05,-0.018,0.041,0.069,-0.003,0.005,0.01
DTYMK (UniProt P23919),0.037,-0.095,0.01,-0.006,0.04,-0.061,0.283 (active),0.009,-0.007,-0.011

Target,log2 fold change (alvocidib),log2 fold change (Tubastatin A),log2 fold change [1],log2 fold change (defactinib),log2 fold change [2],log2 fold change (encorafenib),log2 fold change [3],log2 fold change (alisertib),log2 fold change [4],log2 fold change (gefitinib)
EEFSEC (UniProt P57772),-0.008,-0.157,0.019,0.036,-0.017,0.018,0.098,0.019,0,-0.012
FNBP1L (UniProt Q5T0N5),0.04,-0.043,0.023,-0.066,0.357 (active),0.045,0.034,0.005,-0.015,0.099
EXOC3 (UniProt O60645),0.011,-0.063,0.009,0.031,-0.037,0.001,0.07,0.032,-0.023,-0.001
EMP3 (UniProt P54852),-0.227,-0.021,0.067,0.009,0.056,-0.016,0.022,0.053,0.052,-0.071
EBP (UniProt Q15125),-0.003,0.004,0.087,0.028,0.291 (active),0.005,-0.016,-0.036,0.048,0.04
FOXK1 (UniProt P85037),-0.037,-0.116,0.025,0.003,0.059,0.009,0.09,0.016,0.014,0.003
ERBIN isoform 8 (UniProt Q96RT1),-0.01,0.031,0.025,-0.031,-0.028,0.013,-0.029,-0.028,-0.001,0.03
FAM76B (UniProt Q5HYJ3),-0.019,0.012,0.068,0.076,-0.002,0.013,-0.146,-0.02,0.016,-0.018
FDX2 (UniProt Q6P4F2),-0.016,0.093,-0.001,-0.017,-0.478,-0.33,-0.313,0.07,-0.021,-0.041
ERLIN1 (UniProt O75477),0.006,-0.058,-0.001,-0.024,-0.066,0.086,-0.216 (active),-0.007,-0.028,0.035
FNTB (UniProt P49356),-0.003,0.048,-0.019,0.026,-0.056,-0.046,0.131,-0.034,-0.007,-0.031
FCHO1 (UniProt O14526),0.027,-0.188,0.038,0.039,0.038,0.009,0.076,0.009,-0.021,0.003
FAM114A2 (UniProt Q9NRY5),0.021,0.134,0,0.032,0.037,0.219,0.027,0.127,0.118,0.073
ESPL1 (UniProt Q14674),0.044,-0.023,0.129,-0.188,0.053,0.101,-0.013,0.004,-0.233,-0.009
FYCO1 isoform 4 (UniProt Q9BQS8),-0.052,0,-0.001,-0.002,-0.006,0.033,0.024,0.018,0.018,0.016
